According to PubChem BioAssay (Tox21):
A number with no mark means an inactive call. Results filed as inconclusive are left out. Where a call stands in place of a potency, no number is given. Activity calls are given as the source filed them. Calls follow the shape of the dose curve; as a rule, active = well fitted curve in the direction sought with a large enough effect in the repeat runs; inconclusive = weak or mixed curves; inactive = no such curve, though single readings can be large; an effect the other way counts as inactive or inconclusive.

Experiments:
[1] = qHTS RealTime-Glo MT Cell Viability Assay in HepG2 cells - 24 hour (AID 1224867); also: nearly all actives have a fitted effect of over 50% in size
In short: (§1)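 Viability was tracked continuously by NanoLuc luminescence from prosubstrate reduced by living HepG2 cells, at successive time points over 40 h of compound exposure. Cells with reagent were preincubated 5 h at 37 °C before compound addition.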

[2] = A CellTox Green Cytotoxicity Assay to monitor cytotoxicity in HEK293 cells - 0 hour (AID 1224869); also: nearly all actives have a fitted effect of over 50% in size
In short: (§2)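 HEK293 cells premixed with CellTox Green dye were seeded at 600 cells/well and left 5 h at 37 C/5% CO2 before pin transfer of 23 nL compound in DMSO. Fluorescence from dye bound to dead-cell DNA was read during 40 h treatment.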

[3] = qHTS RealTime-Glo MT Cell Viability Assay in HepG2 cells - 40 hour (AID 1224870); also: nearly all actives have a fitted effect of over 50% in size
In short: (§3)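 HepG2 cells (600/well) mixed with RealTime-Glo MT reagent, settled 5 h at 37 C/5% CO2 before compound addition. Nonlytic NanoLuc luminescence from viable-cell prosubstrate reduction read repeatedly during 40 h treatment at 37 C.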

[4] = A CellTox Green Cytotoxicity Assay to monitor cytotoxicity in HEK293 cells - 40 hour (AID 1224871); also: nearly all actives have a fitted effect of over 45% in size
In short: as §2

[5] = qHTS RealTime-Glo MT Cell Viability Assay in HEK293 cells - 16 hour (AID 1224872); also: top concentration of the series differs between compounds; nearly all actives have a fitted effect of over 50% in size
In short: (§4)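 Viability tracked continuously by luminescence as live cells reduce a prosubstrate for NanoLuc; HEK293 cells preincubated 5 h, compound-treated at 37 C, and read at 0, 8, 16, 24, 32 and 40 h.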

[6] = qHTS RealTime-Glo MT Cell Viability Assay in HepG2 cells - 8 hour (AID 1224873); also: nearly all actives have a fitted effect of over 55% in size
In short: as §3

[7] = A CellTox Green Cytotoxicity Assay to monitor cytotoxicity in HepG2 cells - 16 hour (AID 1224876); also: nearly all actives have a fitted effect of over 45% in size; also: potency is read from the fitted curve at half-maximal effect
In short: (§5)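 HepG2 cells were seeded together with the CellTox Green dye at 600 cells/well, left 5 h at 37 C/5% CO2, then given compounds in DMSO. Fluorescence from dye bound to dead-cell DNA was read repeatedly over 40 h of treatment at 37 C.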

[8] = qHTS RealTime-Glo MT Cell Viability Assay in HepG2 cells - 32 hour (AID 1224877); also: nearly all actives have a fitted effect of over 55% in size
In short: as §1

[9] = qHTS RealTime-Glo MT Cell Viability Assay in HEK293 cells - 0 hour (AID 1224880); also: top concentration of the series differs between compounds; nearly all actives have a fitted effect of over 45% in size
In short: (§6)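 HEK293 cells mixed with RealTime-Glo reagents (NanoLuc plus cell-permeant prosubstrate) at 600 cells/well, preincubated 5 h at 37 C/5% CO2, then given 23 nL compound in DMSO. Nonlytic luminescence from viable cells was read at 0, 8, 16, 24, 32 and 40 h.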

[10] = A CellTox Green Cytotoxicity Assay to monitor cytotoxicity in HEK293 cells - 32 hour (AID 1224881); also: nearly all actives have a fitted effect of over 40% in size
In short: as §2

[11] = A CellTox Green Cytotoxicity Assay to monitor cytotoxicity in HepG2 cells - 0 hour (AID 1224882); also: nearly all actives have a fitted effect of over 35% in size
In short: as §5

[12] = A CellTox Green Cytotoxicity Assay to monitor cytotoxicity in HEK293 cells - 8 hour (AID 1224884); also: nearly all actives have a fitted effect of over 35% in size
In short: as §2

[13] = qHTS RealTime-Glo MT Cell Viability Assay in HepG2 cells - 16 hour (AID 1224885); also: nearly all actives have a fitted effect of over 50% in size
In short: as §1

[14] = qHTS RealTime-Glo MT Cell Viability Assay in HEK293 cells - 24 hour (AID 1224886)
In short: as §4

[15] = qHTS RealTime-Glo MT Cell Viability Assay in HEK293 cells - 40 hour (AID 1224874); settings: RealTime-Glo luminescence; max response: active compounds read low; also: nearly all actives have a fitted effect of over 50% in size
In short: as §6

[16] = A CellTox Green Cytotoxicity Assay to monitor cytotoxicity in HepG2 cells - 24 hour (AID 1224878); also: nearly all actives have a fitted effect of over 45% in size; also: potency is read from the fitted curve at half-maximal effect
In short: as §5

[17] = A CellTox Green Cytotoxicity Assay to monitor cytotoxicity in HepG2 cells - 40 hour (AID 1224879); also: nearly all actives have a fitted effect of over 40% in size; also: potency is read from the fitted curve at half-maximal effect
In short: as §5

[18] = A CellTox Green Cytotoxicity Assay to monitor cytotoxicity in HepG2 cells - 32 hour (AID 1224883); also: nearly all actives have a fitted effect of over 50% in size; also: potency is read from the fitted curve at half-maximal effect
In short: as §5

[19] = A CellTox Green Cytotoxicity Assay to monitor cytotoxicity in HEK293 cells - 24 hour (AID 1224875)
In short: as §2

[20] = qHTS RealTime-Glo MT Cell Viability Assay in HEK293 cells - 32 hour (AID 1224868)
In short: as §4

Compound	outcome [1]	Potency [2]	outcome [3]	Potency [4]	Potency [5]	outcome [6]	Potency [7]	outcome [8]	Potency [9]	Potency [10]	Potency [11]	Potency [12]	outcome [13]	Potency [14]	max response [15] [%]	Potency [16]	Potency [17]	Potency [18]	Potency [19]	Potency [20]
C=CCCCCCCCCC(=O)OCCCC	inactive	inactive	inactive	inactive	inactive	inactive	inactive	inactive	inactive	inactive	inactive	inactive	inactive	inactive	–	–	–	–	–	–
CC(Oc1cc(Cl)ccc1Cl)C(=O)O (stereo not given)	inactive	inactive	–	inactive	inactive	inactive	inactive	inactive	inactive	inactive	inactive	inactive	inactive	inactive	-5.27	inactive	inactive	inactive	–	–
CC(C)C[C@@H]1[C@H](c2ccccc2)OC(=O)N1CCCN1CCCCCC1	inactive	inactive	inactive	inactive	–	inactive	inactive	–	inactive	inactive	inactive	inactive	inactive	–	–	inactive	inactive	inactive	–	–
CC12CCC(C1)C(C)(C)C2O (stereo not given)	inactive	–	–	–	inactive	inactive	1.95 µM (active)	inactive	inactive	–	inactive	–	inactive	–	–	2.19 µM (active)	2.19 µM (active)	2.19 µM (active)	–	–
CN(C)CCCCl	inactive	inactive	inactive	inactive	inactive	inactive	inactive	inactive	inactive	inactive	inactive	inactive	inactive	inactive	–	inactive	inactive	inactive	–	–
CC(C)COC(=O)c1ccccc1	inactive	inactive	inactive	inactive	inactive	inactive	inactive	–	inactive	inactive	inactive	inactive	inactive	inactive	2.33	inactive	inactive	inactive	–	–
CC(=O)OC(C)=O	inactive	inactive	–	inactive	inactive	inactive	inactive	inactive	inactive	inactive	inactive	inactive	inactive	inactive	–	inactive	inactive	inactive	inactive	–
Cc1ccc(C(C)NC(=O)[C@@H](NC(=O)OC(C)C)C(C)C)cc1 (stereo not given in full)	–	inactive	inactive	inactive	inactive	inactive	inactive	inactive	inactive	inactive	inactive	inactive	inactive	inactive	-6.73	inactive	inactive	inactive	inactive	inactive
CCCCCCC1(C)CCC(=O)O1 (stereo not given)	inactive	inactive	–	inactive	inactive	inactive	inactive	inactive	inactive	inactive	inactive	inactive	inactive	inactive	–	inactive	inactive	inactive	–	–
C/C(=C1\CCOC(=O)S1)N(C=O)Cc1cnc(C)nc1N	–	inactive	inactive	inactive	inactive	inactive	inactive	inactive	inactive	inactive	inactive	inactive	inactive	inactive	3.03	inactive	inactive	inactive	inactive	inactive
c1ccc(B(c2ccccc2)c2ccccc2)cc1	inactive	inactive	inactive	inactive	–	inactive	inactive	–	inactive	inactive	inactive	inactive	inactive	–	–	inactive	inactive	inactive	inactive	–
CC(=O)C(C)O (stereo not given)	inactive	inactive	inactive	inactive	inactive	inactive	inactive	inactive	inactive	inactive	inactive	inactive	inactive	inactive	16	inactive	inactive	inactive	–	–
CC1=C(O)C(=O)C(C)O1 (stereo not given)	–	inactive	inactive	inactive	inactive	inactive	inactive	inactive	inactive	inactive	inactive	inactive	inactive	inactive	2.72	inactive	inactive	inactive	inactive	inactive
N#Cc1ccccc1O	inactive	inactive	–	inactive	–	inactive	inactive	–	inactive	inactive	inactive	inactive	inactive	inactive	15.1	inactive	inactive	inactive	inactive	–
CCCc1ccc(O)cc1	inactive	inactive	inactive	inactive	inactive	inactive	inactive	–	inactive	inactive	inactive	inactive	inactive	inactive	6.55	–	–	–	inactive	–
COc1cc(/C=C/C(N)=O)cc(OC)c1OC	inactive	inactive	inactive	inactive	–	inactive	inactive	inactive	inactive	inactive	inactive	inactive	inactive	inactive	–	inactive	inactive	inactive	–	–
